Data on 10 molecules can be found in PubChem BioAssay (Tox21).

Records with an inconclusive call do not appear. Values without a mark were called inactive. The source made the active and inactive calls. Unless noted, calls follow the shape of the dose curve; as a rule, active = well fitted curve in the direction sought with a large enough effect in the repeat runs; inconclusive = weak or mixed curves; inactive = no such curve, though single readings can be large; an effect the other way counts as inactive or inconclusive.

Assay [1] can be described thus: qHTS assay to identify small molecule agonists of the RXR signaling pathway - cell viability counter screen (AID 1159529). Also: nearly all actives have a fitted effect of over 50% in size. Also: potency is read from the fitted curve at half-maximal effect. An outline of the steps: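 RXR-alpha-UAS-bla HEK 293T cells in medium with 2% charcoal-stripped FBS were pre-incubated 5 hr, then compound-treated 16 hr at 37 C. Viability was read by CellTiter-Glo luminescence in the same wells as the beta-lactamase assay, with tetraoctyl ammonium bromide as positive control.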
Background: In qHTS, concentration-response curves come from the screen itself.

Assay [2] is described as follows: qHTS assay to identify small molecule antagonists of the retinoid acid receptor (RAR) signaling pathway - cell viability counter screen (AID 1159551). Also: nearly all actives have a fitted effect of over 35% in size. An outline of the steps: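 Measured by luminescent ATP detection, viability reflects C3RL4 cells treated 6 h at 37 C with test chemicals in the presence of 1 uM (final) retinol.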
Assay [3] is described as follows: qHTS assay to identify small molecule antagonists of the retinoic acid receptor (RAR) signaling pathway (AID 1159552; also: nearly all actives have a fitted effect of over 50% in size). An outline of the steps: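 Retinol signaling pathway inhibitors screened in C3RL4 RARE-luciferase reporter cells seeded overnight at 37 C, then compounds added with 1 uM (final) retinol as pathway substrate. After 6 hr at 37 C, luciferase luminescence read after 30 min at room temperature.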

A short description of assay [4]: qHTS assay to identify small molecule agonists of the retinoic acid receptor (RAR) signaling pathway (AID 1159553). The method, boiled down: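 6 hr compound exposure (DMSO vehicle) of overnight-plated C3RL4 RARE-luc cells at 37 C; luminescence quantified after 30 min RT with luciferase reagent.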
Assay [5] in a line: qHTS assay to identify small molecule antagonists of the estrogen related receptor (ERR) signaling pathway from Tox21 library - cell viability counter screen (AID 1224834). Also: nearly all actives have a fitted effect of over 30% in size. Also: potency is read from the fitted curve at half-maximal effect. An outline of the steps: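 Seeded ERR cells were rested 6 h at 37 C/5% CO2 before compounds, positive and negative controls or DMSO were added. Incubation continued for 17.5 h, and viability was then quantified by CellTiter-Fluor fluorescence.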

Assay [6] is described as follows: qHTS assay to identify small molecule agonists of the constitutive androstane receptor (CAR) signaling pathway - cell viability counter screen (AID 1224836). Also: series mostly up to about 92 µM; nearly all actives have a fitted effect of over 45% in size. The method, boiled down:
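HepG2 cells stably carrying hCAR and a CYP2B6-2.2kb reporter; 15-concentration compounds plus PK11195 (final 0.75 uM), 23 hr at 37 C/5% CO2. Viability read by CellTiter-Fluor fluorescence.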

Assay [7] in a line: qHTS assay to identify small molecule antagonists of the constitutive androstane receptor (CAR) signaling pathway - cell viability counter screen (AID 1224837). Also: series mostly up to about 92 µM; nearly all actives have a fitted effect of over 45% in size. An outline of the steps:
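To flag cytotoxic false antagonists, HepG2 hCAR/CYP2B6-2.2kb cells were treated 23 hr with 15-concentration compound series and 50 nM CITCO at 37 C/5% CO2; CellTiter-Fluor fluorescence was the measured end point.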

The target in assay [8] is Nuclear receptor subfamily 1 group I member 3 (Homo sapiens) (UniProt Q14994). The experiment in a line: qHTS assay to identify small molecule antagonists of the constitutive androstane receptor (CAR) signaling pathway (AID 1224838).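 Also: HepG2 cells stably expressing hCAR with CYP2B6 luciferase reporter stimulated by CITCO; nearly all actives have a fitted effect of over 40% in size.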 The method, boiled down:
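Human hepatoma HepG2 cells expressing hCAR and a CYP2B6 promoter (2.2 kb) luciferase construct; compound titration (15 points) with 50 nM CITCO final, 24 h at 37 C/5% CO2; luminescence via ONE-Glo after 30 min at room temperature.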

Assay [9] is described as follows: qHTS assay to identify small molecule antagonists of the estrogen related receptor signaling pathway with the pleiotropic PPARgamma coactivator (PGC) from Tox21 10K library - cell viability counter screen (AID 1224840; active = well fitted cell-killing curve with a large enough effect in the repeat runs, not every such curve was filed as active; also: nearly all actives have a fitted effect of over 40% in size). The method, boiled down: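 Seeded PGC/ERR cells (2,000/well, 6 h, 37 C/5% CO2) get compound by pin tool; 17.5 h incubation at 37 C; CellTiter-Fluor added, 30 min, fluorescence measured.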

Assay [10] is described as follows: qHTS assay to identify small molecule agonists of the estrogen related receptor signaling pathway with the pleiotropic PPARgamma coactivator (PGC) from Tox21 10K library (AID 1224842). Also: nearly all actives have a fitted effect of over 15% in size. An outline of the steps: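 PGC/ERR reporter cell line, 2,000 cells per well, incubated 6 h at 37 C before 23 nL compound in DMSO was added. After 18 h at 37 C, One-Glo luminescence read following 30 min at room temperature.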

In assay [11] the target is Thyrotropin receptor (Homo sapiens) (UniProt P16473). Nature of the assay: qHTS assay to identify small molecule agonists of the thyroid stimulating hormone receptor (TSHR) signaling pathway (AID 1224843; calls by dose curve; also: nearly all actives have a fitted effect of over 45% in size). The method, boiled down:
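Agonist-mode screen: TSHR HEK293 cells received test chemicals for half an hour at room temperature, then HTRF cAMP detection reagents for one hour prior to fluorescence measurement. Each chemical ran as a 15-concentration series, triplicated.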

For assay [12], the target named is Luciferin 4-monooxygenase (Photinus pyralis) (UniProt P08659). The experiment in a line: qHTS assay to identify small molecule inhibitors of firefly luciferase (AID 1224835). Also: series mostly up to about 120 µM; nearly all actives have a fitted effect of over 25% in size. An outline of the steps: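 Biochemical qHTS: compounds run as interplate titrations against purified firefly enzyme, with D-luciferin and ATP each at its KM concentration. Light output recorded by CCD imaging.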
Chain of Luciferin 4-monooxygenase (Photinus pyralis) (P08659 whole entry, looked up): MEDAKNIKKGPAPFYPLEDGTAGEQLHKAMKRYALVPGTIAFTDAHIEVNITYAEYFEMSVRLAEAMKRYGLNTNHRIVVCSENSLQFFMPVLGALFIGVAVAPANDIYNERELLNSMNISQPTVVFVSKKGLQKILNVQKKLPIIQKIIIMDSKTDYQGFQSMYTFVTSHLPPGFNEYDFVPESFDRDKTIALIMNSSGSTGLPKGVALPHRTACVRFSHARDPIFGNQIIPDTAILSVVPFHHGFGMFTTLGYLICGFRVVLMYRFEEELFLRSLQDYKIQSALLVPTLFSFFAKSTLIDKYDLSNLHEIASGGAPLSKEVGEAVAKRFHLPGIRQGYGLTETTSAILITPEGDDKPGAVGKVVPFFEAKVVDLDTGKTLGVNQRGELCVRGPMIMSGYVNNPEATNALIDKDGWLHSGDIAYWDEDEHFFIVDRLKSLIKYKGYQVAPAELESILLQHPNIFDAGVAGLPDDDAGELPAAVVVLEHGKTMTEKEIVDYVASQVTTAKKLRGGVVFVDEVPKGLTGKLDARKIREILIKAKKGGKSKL

The target of assay [13] is Nuclear receptor subfamily 1 group I member 3 (Homo sapiens) (UniProt Q14994). Nature of the assay: qHTS assay to identify small molecule agonists of the constitutive androstane receptor (CAR) signaling pathway (AID 1224839).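 Also: HepG2 cells stably carrying human CAR and a CYP2B6 luciferase reporter; series mostly up to about 92 µM; nearly all actives have a fitted effect of over 15% in size.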 The method, boiled down:
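HepG2 cells stably co-transfected with hCAR and a CYP2B6-2.2kb luciferase reporter; compounds at 15 concentrations with 0.75 uM PK11195 present. After 24 hr at 37 C, luciferase read by ONE-Glo luminescence.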

The nature of assay [14]: qHTS assay to identify small molecule antagonists of the estrogen related receptor signaling pathway with the pleiotropic PPARgamma coactivator (PGC) from Tox21 10K library (AID 1224841; call rule not given here; also: actives are mostly falling curves and most rising ones were filed inactive; nearly all actives have a fitted effect of over 50% in size; also: potency is read from the fitted curve at half-maximal effect). The method, boiled down:
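Test chemicals dissolved in DMSO were applied to pre-incubated (6 h) PGC/ERR cells at 2,000 cells/well for an 18 h, 37 C treatment; reporter luminescence was then read using One-Glo.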

Chain of Thyrotropin receptor (Homo sapiens) (P16473 whole entry, looked up): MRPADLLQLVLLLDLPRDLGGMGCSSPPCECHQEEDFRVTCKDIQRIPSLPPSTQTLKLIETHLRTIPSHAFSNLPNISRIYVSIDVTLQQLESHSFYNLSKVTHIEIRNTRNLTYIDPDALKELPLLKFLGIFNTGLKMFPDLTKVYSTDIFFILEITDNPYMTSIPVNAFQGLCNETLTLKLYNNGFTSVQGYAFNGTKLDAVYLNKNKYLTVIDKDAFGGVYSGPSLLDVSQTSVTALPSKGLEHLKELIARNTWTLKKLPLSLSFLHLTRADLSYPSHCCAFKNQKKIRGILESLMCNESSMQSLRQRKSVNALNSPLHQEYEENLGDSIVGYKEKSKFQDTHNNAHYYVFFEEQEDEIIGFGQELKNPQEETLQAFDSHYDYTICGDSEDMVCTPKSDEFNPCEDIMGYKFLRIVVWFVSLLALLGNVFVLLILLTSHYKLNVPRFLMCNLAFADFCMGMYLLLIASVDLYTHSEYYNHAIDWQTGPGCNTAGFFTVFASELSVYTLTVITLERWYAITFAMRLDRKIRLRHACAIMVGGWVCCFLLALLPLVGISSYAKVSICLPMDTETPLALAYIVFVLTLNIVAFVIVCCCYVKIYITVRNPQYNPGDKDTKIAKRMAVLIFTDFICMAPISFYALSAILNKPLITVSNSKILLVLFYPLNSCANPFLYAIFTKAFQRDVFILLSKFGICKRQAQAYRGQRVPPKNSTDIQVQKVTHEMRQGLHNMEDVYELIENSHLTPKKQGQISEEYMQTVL
Chain of Nuclear receptor subfamily 1 group I member 3 (Homo sapiens) (Q14994 whole entry, looked up): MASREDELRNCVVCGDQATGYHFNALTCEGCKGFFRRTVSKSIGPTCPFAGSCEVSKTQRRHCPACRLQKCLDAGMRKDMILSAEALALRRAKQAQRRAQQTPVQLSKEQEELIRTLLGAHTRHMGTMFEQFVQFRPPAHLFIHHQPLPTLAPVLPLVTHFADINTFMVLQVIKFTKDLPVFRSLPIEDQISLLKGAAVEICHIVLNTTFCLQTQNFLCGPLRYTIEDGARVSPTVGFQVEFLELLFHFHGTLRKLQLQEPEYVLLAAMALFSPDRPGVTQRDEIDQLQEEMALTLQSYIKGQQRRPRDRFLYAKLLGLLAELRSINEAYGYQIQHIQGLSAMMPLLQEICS

Turning to `CCCCCCc1ccc(-c2ccc(C#N)cc2)cc1`, the Potency entry in [1], in assay [2], in assay [3], in [4], in [5] and in [6] was “inactive” in each case. Besides, the Potency entry in assay [7], in [8], in [9], in assay [10] and in assay [11] was “inactive” each time.

In the case of `CCn1cc(C(=O)O)c(=O)c2cnc(N3CCNCC3)nc21`, the Potency entry in [1], in assay [2], in assay [3], in assay [5], in assay [12] and in assay [6] was “inactive” throughout. The Potency entry in assay [7], in assay [8], in assay [9] and in assay [10] was “inactive” throughout.

On to `O=S(c1cc(Cl)cc(Cl)c1O)c1cc(Cl)cc(Cl)c1O`, for which the Potency entry in assay [1], in assay [2], in assay [3], in [4], in [5] and in [6] was “inactive” in each case. Besides, the Potency entry in [7], in assay [8], in assay [13], in [9], in [10] and in assay [11] was “inactive” each time.

Turning to `CC(C)O.CC(C)O.CCOC(=O)/C=C(\C)O.CCOC(=O)/C=C(\C)O.[Ti]`, the Potency result in assay [1], in assay [2], in assay [3], in [4], in assay [5] and in [6] was “inactive” each time. Moreover, the Potency entry in assay [7], in assay [9] and in [11] was “inactive” each time.

As to `NS(=O)(=O)c1ccc(N2CCCCS2(=O)=O)cc1`, the Potency entry in [1], in [2], in assay [3], in assay [4], in assay [5] and in [12] was “inactive” in each case. In addition, the Potency result in assay [6], in assay [7], in assay [13], in assay [9], in assay [14] and in assay [10] was “inactive” each time. The Potency result in assay [11] was “inactive”.

In the case of `CCC(Cl)CCC(Cl)C(Cl)CC(Cl)C(Cl)C(Cl)CCl` (stereo not given), the Potency result in assay [1], in [2], in [3], in assay [5], in [12] and in assay [6] was “inactive” throughout. The Potency result in assay [7], in assay [8], in assay [13], in assay [9], in assay [10] and in assay [11] was “inactive” each time.

As for `C=C1C(=C/C=C2\CCC[C@]3(C)[C@@H]([C@H](C)/C=C/[C@@H](O)C4CC4)CC[C@@H]23)C[C@@H](O)C[C@@H]1O`, the Potency in [1] is 23.9 µM (active); in [5] it was 29.8 µM (active). Also, the Potency entry in assay [2], in assay [3], in assay [12], in assay [6], in assay [7] and in [8] was “inactive” in each case. Also, the Potency entry in [10] is “inactive”.

As to `Cc1nn(C)c(Oc2ccccc2)c1/C=N/OCc1ccc(C(=O)OC(C)(C)C)cc1`, the Potency entry in [1], in assay [2], in assay [3], in assay [4], in assay [5] and in assay [12] was “inactive” in each case. Also, the Potency entry in assay [9] and in assay [10] was “inactive” each time.

As to `CC(COCCO)OCCO` (stereo not given), the Potency entry in assay [1], in [2], in [3], in [4], in assay [5] and in assay [12] was “inactive” throughout. Besides, the Potency result in assay [6], in [7], in assay [9], in assay [10] and in assay [11] was “inactive” each time.

Consider `COc1cc2c(cc1OC)C(C(C(=O)N(CCc1ccc(OC)c(OC)c1OC)CCc1ccc(OC)c(OC)c1OC)c1ccccc1)=NCC2` (stereo not given), for which the Potency entry in assay [1], in assay [2], in [3], in assay [4], in [12] and in assay [6] was “inactive” each time. The Potency entry in [7] and in assay [10] was “inactive” throughout. Besides, the Potency in assay [5] and in assay [14] was 23.7 µM (active) in each case.
